Here are results for 16 molecules from PubChem BioAssay (Tox21).

Molecules are shown by their SMILES. Where “and” joins values, the source holds several entries; their conditions need not be identical. Identical values can stand only once. Inconclusive results are not listed. Calls of active or inactive are those of the source. Unless noted, the call rests on the fitted dose curve; in most records, active means well fitted curve in the direction sought with a large enough effect in the repeat runs; inconclusive means weak or mixed curves; inactive means no such curve, though single readings can be large; an effect the other way counts as inactive or inconclusive.

Test [1] addresses Aryl hydrocarbon receptor (Homo sapiens) (UniProt P35869). Nature of the test: qHTS assay to identify small molecule that activate the aryl hydrocarbon receptor (AhR) signaling pathway (AID 743085). Further: nearly all actives have a fitted effect of over 15% in size. Further: potency means the concentration at half of the fitted maximal effect. A digest of the protocol:
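Luminescence (ONE-Glo) from a dioxin-responsive-element luciferase reporter in HG2L7.5c1 HepG2 cells after 24 hr compound exposure at 37C; viability measured by CellTiter-Fluor fluorescence beforehand.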
Background: In qHTS, concentration-response curves come from the screen itself.

Test [2] can be described thus: qHTS assay to identify small molecule that activate the aryl hydrocarbon receptor (AhR) signaling pathway - cell viability counter screen (AID 743086). Further: nearly all actives have a fitted effect of over 45% in size. Further: potency means the concentration at half of the fitted maximal effect. A digest of the protocol:
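HepG2-AhR-luc (HG2L7.5c1) cells, 4000/well, were preincubated 5 h at 37C, exposed to compound in qHTS format for 24 hr at 37C, then given CellTiter-Fluor for 30 min; viability was read as fluorescence in the reporter wells.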

The target in test [3] is Peroxisome proliferator-activated receptor gamma (Homo sapiens) (UniProt P37231). Nature of the test: qHTS assay to identify small molecule agonists of the peroxisome proliferator-activated receptor gamma (PPARg) signaling pathway (AID 743094; active means well fitted activation curve with a large enough effect in the signal ratio in the repeat runs, not every such curve was filed as active; the % refers to the signal ratio; further: on the % scale 0 is the no-effect control and ±100 the full control effect). The method, boiled down:
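Beta-lactamase FRET fluorescence was the read-out after a 1 h room-temperature substrate step, following 17 h compound treatment at 37C of HEK293H cells expressing a UAS-driven bla reporter responsive to PPARg.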

Test [4] is described as follows: qHTS assay to identify small molecule antagonists of the peroxisome proliferator-activated receptor delta (PPARd) signaling pathway - cell viability counter screen (AID 743213). Further: nearly all actives have a fitted effect of over 50% in size. Further: potency means the concentration at half of the fitted maximal effect. The method, boiled down: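 Luminescence from CellTiter-Glo, added after the bla read and incubated 30 min at room temperature, gives viability of HEK293H PPARd-bla cells exposed to compounds for 17 h at 37 C with 300 nM L165041.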

Test [5] can be described thus: qHTS assay to identify small molecule antagonists of the farnesoid-X-receptor (FXR) signaling pathway - cell viability counter screen (AID 743221; active means well fitted cell-killing curve with a large enough effect in the repeat runs, not every such curve was filed as active; further: nearly all actives have a fitted effect of over 50% in size; further: potency means the concentration at half of the fitted maximal effect). The method, boiled down: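 Cytotoxicity counter screen run in the FXR-bla reporter wells: HEK 293T cells exposed to compound with 50 uM (final) chenodeoxycholic acid for 16 h, 37 C, then viability measured by CellTiter-Glo luminescence after 30 min, room temperature.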

A short description of test [6]: qHTS assay to identify small molecule antagonists of the peroxisome proliferator-activated receptor gamma (PPARg) signaling pathway - cell viability counter screen (AID 743194). Further: nearly all actives have a fitted effect of over 55% in size. Further: potency means the concentration at half of the fitted maximal effect. The method, boiled down:
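PPARg-UAS-bla HEK293H cells were plated, rested 5 h at 37 C, then treated with compounds plus rosiglitazone (50 nM final) for 17 h at 37 C; viability was then read by CellTiter-Glo luminescence after 30 min at room temperature.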

The nature of test [7]: qHTS assay for small molecule agonists of the antioxidant response element (ARE) signaling pathway - cell viability counter screen (AID 743203; calls by dose curve; further: nearly all actives have a fitted effect of over 55% in size; further: potency means the concentration at half of the fitted maximal effect). The method, boiled down: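 HepG2 cells carrying ARE-driven beta-lactamase; 2,000 cells/well; 5 hrs plating; compound pinned from DMSO; 16 hrs 37C/5% CO2; CellTiter-Glo added; 30 min RT; luminescence.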
Test [8] can be described thus: qHTS assay for small molecule activators of the heat shock response signaling pathway - cell viability counter screen (AID 743209). Further: nearly all actives have a fitted effect of over 50% in size. Further: potency means the concentration at half of the fitted maximal effect. A digest of the protocol:
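Luminescence from CellTiter-Glo, added after the beta-lactamase FRET read, gave the viability signal. Cells were HSE-bla HeLa treated with DMSO-dissolved compounds for 5 h at 37 C following overnight plating.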

Test [9] in a line: qHTS assay to identify small molecule agonists of the peroxisome proliferator-activated receptor delta (PPARd) signaling pathway - cell viability counter screen (AID 743211). Further: nearly all actives have a fitted effect of over 55% in size. Further: potency means the concentration at half of the fitted maximal effect. A digest of the protocol: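 Viability was measured as CellTiter-Glo luminescence (30 min, room temperature) in the same wells as the beta-lactamase readout. GeneBLAzer PPARd UAS-bla HEK293H cells received compound after 5 h plating and were incubated 17 h at 37 C.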

Test [10] can be described thus: qHTS assay to identify small molecule agonists of the farnesoid-X-receptor (FXR) signaling pathway - cell viability counter screen (AID 743218). Further: nearly all actives have a fitted effect of over 45% in size. Further: potency means the concentration at half of the fitted maximal effect. A digest of the protocol: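 HEK 293T FXR-bla cells; 5 h pre-incubation, 16 h compound exposure at 37 C; LiveBLAzer substrate 2 h RT, then CellTiter-Glo 30 min RT, luminescence.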
Test [11] is described as follows: qHTS assay to identify aromatase inhibitors - cell viability counter screen (AID 743084).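 Further: cells stimulated with testosterone during compound exposure; potency means the concentration at half of the fitted maximal effect; nearly all actives have a fitted effect of over 55% in size.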
For test [12], the target named is Peroxisome proliferator-activated receptor delta (Homo sapiens) (UniProt Q03181). The experiment in a line: qHTS assay to identify small molecule agonists of the peroxisome proliferator-activated receptor delta (PPARd) signaling pathway (AID 743212; calls by dose curve; further: on the % scale 0 is the no-effect control and ±100 the full control effect). The method, boiled down:
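A PPARd-bla HEK293H line with beta-lactamase under an Upstream Activator Sequence is treated with compounds at 37 C. Substrate loading for 2 h at room temperature precedes the fluorescence measurement.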

The target of test [13] is Vitamin D3 receptor (Homo sapiens) (UniProt P11473). The experiment in a line: qHTS assay to identify small molecule agonists of the vitamin D receptor (VDR) signaling pathway (AID 743222; calls by dose curve; further: on the % scale 0 is the no-effect control and ±100 the full control effect). The method, boiled down:
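VDR-bla cells, 2,000/well; 4 h preincubation 37C; cpd (DMSO) 16 h; LiveBLAzer B/G substrate 2 h RT; fluorescence intensity read.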

The nature of test [14]: qHTS assay for small molecule activators of the heat shock response signaling pathway (AID 743210; active means well fitted activation curve with a large enough effect in the signal ratio in the repeat runs, with a control signal flat, not every such curve was filed as active; the % refers to the signal ratio;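 further: HeLa cells with beta-lactamase reporter driven by heat shock elements; series mostly up to about 63 µM; on the % scale 0 is the no-effect control and ±100 the full control effect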). The method, boiled down:
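Reporter gene assay: HeLa cells stably bearing an HSE-bla construct, compound treatment 5 h at 37 C, LiveBLAzer substrate 2.5 h at RT, fluorescence intensity.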

Test [15] deals with Peroxisome proliferator-activated receptor delta (Homo sapiens) (UniProt Q03181). The experiment in a line: qHTS assay to identify small molecule antagonists of the peroxisome proliferator-activated receptor delta (PPARd) signaling pathway (AID 743215; active means well fitted inhibition curve with a large enough effect in the signal ratio in the repeat runs, not every such curve was filed as active; the % refers to the signal ratio). The method, boiled down:
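Read-out is beta-lactamase FRET fluorescence, measured 2 h after substrate addition at room temperature. Beforehand, UAS-bla HEK293H cells carrying the PPARd reporter were exposed to compounds with L165041 at 300 nM final for 17 h at 37 C.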

Test [16] has as its target Vitamin D3 receptor (Homo sapiens) (UniProt P11473). Nature of the test: qHTS assay to identify small molecule antagonists of the vitamin D receptor (VDR) signaling pathway (AID 743223; active means well fitted inhibition curve with a large enough effect in the signal ratio in the repeat runs, not every such curve was filed as active; the % refers to the signal ratio; further: potency means the concentration at half of the fitted maximal effect). A digest of the protocol:
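Antagonist mode: compound added to VDR-bla cells alongside agonist 1alpha,25-dihydroxyvitamin D3 (3 nM final), incubation 16 h at 37C. Read-out is LiveBLAzer FRET fluorescence, 2 h at room temperature.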

Test [17] addresses Peroxisome proliferator-activated receptor gamma (Homo sapiens) (UniProt P37231). Nature of the test: qHTS assay to identify small molecule antagonists of the peroxisome proliferator-activated receptor gamma (PPARg) signaling pathway (AID 743191; calls by dose curve; further: nearly all actives have a fitted effect of over 30% in size; further: potency means the concentration at half of the fitted maximal effect). The method, boiled down:
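GeneBLAzer PPARg UAS-bla HEK293H cells carrying a UAS-driven beta-lactamase reporter were plated at 3000 cells/well, preincubated 5 h at 37C, then given compound for 17 h at 37C; LiveBLAzer B/G FRET substrate was read after 1 h at room temperature.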

The nature of test [18]: qHTS assay for small molecule agonists of the antioxidant response element (ARE) signaling pathway (AID 743202; active means well fitted activation curve with a large enough effect in the signal ratio in the repeat runs, not every such curve was filed as active; the % refers to the signal ratio; further: potency means the concentration at half of the fitted maximal effect). The method, boiled down: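 Compounds delivered in DMSO to ARE-bla HepG2 cells (2,000 cells/well, pre-incubated 5 h) and left 16 h at 37 C. LiveBLAzer B/G FRET substrate then added for 2 h at RT before fluorescence reading.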
Test [19] addresses Bile acid receptor (Homo sapiens) (UniProt Q96RI1). The experiment in a line: qHTS assay to identify small molecule agonists of the farnesoid-X-receptor (FXR) signaling pathway (AID 743220; active means well fitted activation curve with a large enough effect in the signal ratio in the repeat runs, not every such curve was filed as active; the % refers to the signal ratio; further: on the % scale 0 is the no-effect control and ±100 the full control effect). The method, boiled down:
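Beta-lactamase reporter under UAS control in GeneBLAzer FXR HEK 293T cells (5000/well) measured with LiveBLAzer FRET substrate after 2 h at room temperature. Compound exposure lasted 16 h at 37C.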

Test [20] has the same target. The experiment in a line: qHTS assay to identify small molecule antagonists of the farnesoid-X-receptor (FXR) signaling pathway (AID 743217; active means well fitted inhibition curve with a large enough effect in the signal ratio in the repeat runs, not every such curve was filed as active; the % refers to the signal ratio; further: potency means the concentration at half of the fitted maximal effect). The method, boiled down: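 HEK 293T FXR-UAS-bla, 5000 cells/well; compound + CDCA 50 uM final; 16 h, 37 °C; B/G FRET substrate 2 h RT; fluorescence.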

Sequence of Aryl hydrocarbon receptor (Homo sapiens) (P35869 whole entry, looked up): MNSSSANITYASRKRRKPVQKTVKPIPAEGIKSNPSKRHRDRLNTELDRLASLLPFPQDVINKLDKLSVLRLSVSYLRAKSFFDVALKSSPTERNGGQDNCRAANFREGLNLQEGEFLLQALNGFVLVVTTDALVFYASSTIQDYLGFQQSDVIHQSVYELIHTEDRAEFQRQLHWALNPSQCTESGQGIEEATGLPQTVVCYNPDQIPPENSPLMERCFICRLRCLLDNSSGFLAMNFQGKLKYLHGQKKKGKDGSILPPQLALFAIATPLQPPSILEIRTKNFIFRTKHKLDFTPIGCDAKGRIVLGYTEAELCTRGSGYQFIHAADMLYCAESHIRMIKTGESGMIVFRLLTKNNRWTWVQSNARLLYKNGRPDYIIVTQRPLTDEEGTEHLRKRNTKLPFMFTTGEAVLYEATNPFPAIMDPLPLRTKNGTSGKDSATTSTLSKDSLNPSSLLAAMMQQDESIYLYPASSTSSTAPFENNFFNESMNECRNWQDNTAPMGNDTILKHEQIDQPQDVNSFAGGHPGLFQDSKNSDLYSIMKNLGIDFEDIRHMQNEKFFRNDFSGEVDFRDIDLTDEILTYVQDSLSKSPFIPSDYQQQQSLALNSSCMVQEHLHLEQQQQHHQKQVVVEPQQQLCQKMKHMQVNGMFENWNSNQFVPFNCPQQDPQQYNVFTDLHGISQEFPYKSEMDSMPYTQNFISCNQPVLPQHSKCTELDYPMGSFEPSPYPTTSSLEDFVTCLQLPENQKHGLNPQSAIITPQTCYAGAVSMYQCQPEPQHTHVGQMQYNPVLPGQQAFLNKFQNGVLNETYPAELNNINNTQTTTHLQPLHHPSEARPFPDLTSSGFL
Sequence of Vitamin D3 receptor (Homo sapiens) (P11473 whole entry, looked up): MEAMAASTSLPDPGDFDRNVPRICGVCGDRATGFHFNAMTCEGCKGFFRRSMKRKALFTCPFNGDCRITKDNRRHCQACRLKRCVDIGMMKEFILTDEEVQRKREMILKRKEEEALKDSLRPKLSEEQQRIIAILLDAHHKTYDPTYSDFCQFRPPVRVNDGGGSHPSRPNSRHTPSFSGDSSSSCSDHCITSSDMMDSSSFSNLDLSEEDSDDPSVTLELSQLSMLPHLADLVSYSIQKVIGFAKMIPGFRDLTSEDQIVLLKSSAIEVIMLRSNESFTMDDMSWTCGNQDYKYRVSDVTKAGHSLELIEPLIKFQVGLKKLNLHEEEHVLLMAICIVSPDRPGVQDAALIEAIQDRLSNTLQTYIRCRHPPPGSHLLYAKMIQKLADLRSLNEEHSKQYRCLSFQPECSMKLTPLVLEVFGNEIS
Sequence of Peroxisome proliferator-activated receptor gamma (Homo sapiens) (P37231 whole entry, looked up): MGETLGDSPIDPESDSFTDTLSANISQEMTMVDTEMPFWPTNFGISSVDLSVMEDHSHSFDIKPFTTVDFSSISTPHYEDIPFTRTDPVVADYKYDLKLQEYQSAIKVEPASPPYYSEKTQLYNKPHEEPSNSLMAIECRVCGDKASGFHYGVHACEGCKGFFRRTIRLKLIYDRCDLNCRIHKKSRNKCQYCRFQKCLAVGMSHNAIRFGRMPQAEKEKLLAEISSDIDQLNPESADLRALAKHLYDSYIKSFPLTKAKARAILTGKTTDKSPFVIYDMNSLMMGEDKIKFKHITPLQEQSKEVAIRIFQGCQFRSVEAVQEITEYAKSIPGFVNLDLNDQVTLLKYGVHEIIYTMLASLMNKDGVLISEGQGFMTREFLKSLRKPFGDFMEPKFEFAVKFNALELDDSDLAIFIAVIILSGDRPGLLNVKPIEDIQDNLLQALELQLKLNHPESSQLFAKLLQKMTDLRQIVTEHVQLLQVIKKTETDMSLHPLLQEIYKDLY
Sequence of Bile acid receptor (Homo sapiens) (Q96RI1 whole entry, looked up): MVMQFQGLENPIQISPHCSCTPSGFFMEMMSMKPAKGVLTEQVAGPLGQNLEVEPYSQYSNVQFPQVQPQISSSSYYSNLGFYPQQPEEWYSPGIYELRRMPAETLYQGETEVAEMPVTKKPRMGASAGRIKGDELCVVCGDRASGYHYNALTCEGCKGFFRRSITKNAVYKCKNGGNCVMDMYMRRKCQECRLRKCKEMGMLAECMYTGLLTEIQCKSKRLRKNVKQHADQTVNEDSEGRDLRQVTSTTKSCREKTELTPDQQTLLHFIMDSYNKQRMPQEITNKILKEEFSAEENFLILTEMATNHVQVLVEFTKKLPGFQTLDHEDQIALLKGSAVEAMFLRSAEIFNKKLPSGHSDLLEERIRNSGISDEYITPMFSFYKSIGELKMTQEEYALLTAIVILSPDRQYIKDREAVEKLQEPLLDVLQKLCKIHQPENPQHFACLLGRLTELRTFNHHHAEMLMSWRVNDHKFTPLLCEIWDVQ
Sequence of Peroxisome proliferator-activated receptor delta (Homo sapiens) (Q03181 whole entry, looked up): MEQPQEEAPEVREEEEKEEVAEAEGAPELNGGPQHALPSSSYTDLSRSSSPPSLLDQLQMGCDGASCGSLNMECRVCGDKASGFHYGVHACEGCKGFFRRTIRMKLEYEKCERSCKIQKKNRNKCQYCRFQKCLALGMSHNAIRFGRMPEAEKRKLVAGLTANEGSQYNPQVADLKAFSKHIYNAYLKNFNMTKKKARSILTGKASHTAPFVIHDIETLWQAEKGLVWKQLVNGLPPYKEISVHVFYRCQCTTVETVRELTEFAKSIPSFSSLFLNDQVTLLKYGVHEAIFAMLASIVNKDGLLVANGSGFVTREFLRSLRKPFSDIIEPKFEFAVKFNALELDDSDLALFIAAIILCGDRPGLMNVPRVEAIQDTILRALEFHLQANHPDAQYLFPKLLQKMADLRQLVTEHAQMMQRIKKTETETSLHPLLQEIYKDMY

With `NC(=NCCCCCCN=C(N)/N=C(\N)Nc1ccc(Cl)cc1)/N=C(\N)Nc1ccc(Cl)cc1`, the Potency result in [1], in [2] and in [3] was “inactive” each time. Besides, the Potency in [4] was 19.8 µM (active) [middle of 4 runs]; in test [5], 19.4 µM (active) and 43.4 µM (active).
In the case of `CCCCCCCCNC(C)C(O)c1ccc(SC(C)C)cc1` (stereo not drawn), the Potency is 23.7 µM (active) in [2]; 23.7 µM (active) in test [6]; 16.8 µM (active) in test [7]; 18.8 µM (active) in [8]; 9.44 µM (active) in test [9]; 8.41 µM (active) in test [4]. For the same molecule, the Potency was 18.8 µM (active) in [10] and 23.7 µM (active) in test [5]. For the same molecule, in [3], the Potency result was “inactive”.
Take `[Cl][Au]([Cl])[Cl]`: the Potency in test [11] is 27.3 µM (active); in [7], 0.77 µM (active); in test [9], 3.09 µM (active); in test [4], 9.77 µM (active); in [10], 2.75 µM (active); in test [5] it was 3.47 µM (active).
As for `CCCN(CCC)c1c([N+](=O)[O-])cc(C(F)(F)F)c(N)c1[N+](=O)[O-]`, the Potency in [11] was 54.3 µM (active); in test [6] it was 19.4 µM (active); in test [7], 60.9 µM (active); in [8], 34.6 µM (active); in test [9] it was 19.4 µM (active); in [4], 30.8 µM (active). In addition, the Potency in test [10] is 38.8 µM (active).
For `Cc1cc2c(cc1C(F)(F)F)N(C(=O)Nc1ccc(Oc3cccnc3C)nc1)CC2`, the Potency result in test [1], in test [2], in test [3], in [6], in test [8] and in test [12] was “inactive” each time. The Potency result in [5] and in [13] was “inactive” each time. Further, the Potency was 34.9 µM (active) in test [7], 44.3 µM (active) in test [9], 19.8 µM (active) in test [4] and 35.2 µM (active) in test [10].
On to `Oc1ccc(N=Nc2ccccc2)cc1`, for which the Potency in test [11] was 31 µM (active). The Potency entry in test [6], in [7], in test [8], in test [14], in test [12] and in test [15] was “inactive” in each case. For the same molecule, the Potency entry in test [10] and in test [5] was “inactive” each time.
`CCOC(=O)O[C@H](C)OC(=O)c1ccc2c(c1)cc(C(=O)NC1CCN(C(C)C)CC1)n2Cc1cc(-c2ccc(Cl)s2)on1`: the Potency is 18.1 µM (active) in [11]; 10.2 µM (active) in [6]; 22.7 µM (active) in [7]; 22.9 µM (active) in test [8]; 18.2 µM (active) in [4]; 16.2 µM (active) in [10]. Moreover, the values for the Potency in test [5] and in test [16] were 45.8 µM (active) and 16.2 µM (active), respectively.
On to `OCc1c[nH]c2ccccc12`, for which the Potency is 5.14 µM (active) in [1] and 12.3 µM (active) in [17]. Also, the Potency entry in test [7], in test [8] and in [5] was “inactive” in each case.
For the molecule `CCCCCCCCS(=O)C(C)Cc1ccc2c(c1)OCO2` (stereo not drawn), the Potency in [1] is 27.8 µM (active); in test [17], 56 µM (active); in test [18], 19.7 µM (active); in test [9] it was 50 µM (active). Moreover, the Potency entry in [2], in test [6] and in [19] was “inactive” throughout.
For `CNc1ccc(O)cc1`, the Potency in test [11] is 19.3 µM (active); in test [6], 43.6 µM (active); in test [9], 38.8 µM (active); in [4] it was 43.6 µM (active). Further, in [5], the Potency result was “inactive”.
Consider `O=C1CCCCCN1SSN1CCCCCC1=O`, for which the Potency result in test [1], in [2], in test [3], in test [17], in [6] and in test [18] was “inactive” throughout. The Potency result in test [7], in [8], in test [9], in test [12], in test [4] and in test [20] was “inactive” throughout. For the same molecule, the Potency result in [5] and in test [16] was “inactive” throughout.
With `O=C(Nc1cccc(C(F)(F)F)c1)c1cc(Br)cc(Br)c1O`, in test [2], the Potency entry is “inactive”. Also, the Potency in test [6] is 0.389 µM (active); in test [7], 10.9 µM (active); in test [9], 6.16 µM (active); in test [4], 6.92 µM (active); in test [10] it was 4.36 µM (active); in test [5] it was 11 µM (active).
For `CC1=C(C(=O)OC(C)C)C(c2cccc([N+](=O)[O-])c2)C(C(=O)OC2CN(C(c3ccccc3)c3ccccc3)C2)=C(N)N1` (stereo not drawn), the Potency in [6] is 23.7 µM (active); in test [7] it was 23.7 µM (active); in [8] it was 10.6 µM (active); in test [9], 11.9 µM (active); in test [20], 29.8 µM (active); in test [10], 13.3 µM (active). In addition, in test [5], the Potency was 26.6 µM (active). Further, the Potency result in test [15] was “inactive”.
Regarding `O=c1[nH]sc2cc(Cl)ccc12`, the Potency result in test [6], in [7] and in test [19] was “inactive” each time. In addition, the results for the Potency in [9] and in test [4] were 26.6 µM (active) and 11.9 µM (active), respectively.
Turning to `Cc1oc(-c2ccccc2)nc1CCC(=O)c1ccc(CC2SC(=O)NC2=O)cc1` (stereo not drawn), the Potency result in [6], in [7], in [8], in test [9], in test [10] and in test [5] was “inactive” each time. For the same molecule, the Potency in test [18] was 13.3 µM (active).
As for `O=C(Oc1ccccc1)c1ccccc1C(=O)Oc1ccccc1`, the Potency result in test [2], in [6], in test [7], in [8], in test [9] and in test [12] was “inactive” throughout. Moreover, the Potency entry in [15], in test [10] and in test [5] was “inactive” each time.
